# Columns and labels:
# Test in all cases: DAPPL (digital affinity profiling via proximity ligation, sequencing); 10 mM Tris-HCl pH 7.5, 50 mM NaCl, 1 mM DTT, 4% glycerol, room temperature, 30 min; GST-TFs on glutathione beads, 16-mer random dsDNA library, 0.1% formaldehyde crosslink after washing; high values mean tight binding
# [1] = target: T1, FLI1 (Homo sapiens, UniProt Q01543 1-452); conditions: protein: recombinant; tags: N-terminal GST; dsDNA, one strand shown
# T1 sequence: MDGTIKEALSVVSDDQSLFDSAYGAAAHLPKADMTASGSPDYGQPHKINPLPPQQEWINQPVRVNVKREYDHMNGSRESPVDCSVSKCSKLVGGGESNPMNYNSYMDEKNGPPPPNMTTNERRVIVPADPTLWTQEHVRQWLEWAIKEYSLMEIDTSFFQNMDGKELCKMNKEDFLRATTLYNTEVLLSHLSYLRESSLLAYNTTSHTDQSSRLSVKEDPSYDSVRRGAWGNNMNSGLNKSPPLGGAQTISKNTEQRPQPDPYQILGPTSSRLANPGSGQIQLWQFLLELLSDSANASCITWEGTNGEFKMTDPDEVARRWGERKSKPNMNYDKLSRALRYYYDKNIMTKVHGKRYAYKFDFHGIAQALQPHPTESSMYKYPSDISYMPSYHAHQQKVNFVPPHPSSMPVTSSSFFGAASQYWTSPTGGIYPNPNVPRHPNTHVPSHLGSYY
# Method in brief: (§1)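 Beads coated with glutathione captured GST-fused human transcription factors that had been expressed in yeast, and the factors were then given DNA barcodes and pooled with a tag-only sample. The pools were incubated with 200 nmole of a random double-stranded 16-mer DNA library in Tris/NaCl/DTT/glycerol buffer for 30 min at room temperature, washed, crosslinked with 0.1% formaldehyde and proximity-ligated with BsaI/T4 ligase at 37 °C for 1 h. PCR amplification and Illumina NextSeq500 sequencing came last. Binding signal is each hexamer's read frequency for a factor divided by its frequency for the tag-only sample.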
# [2] = target: T2, ELK1 (Homo sapiens, UniProt P19419 1-428); conditions: protein: recombinant; tags: N-terminal GST; dsDNA, one strand shown
# T2 sequence: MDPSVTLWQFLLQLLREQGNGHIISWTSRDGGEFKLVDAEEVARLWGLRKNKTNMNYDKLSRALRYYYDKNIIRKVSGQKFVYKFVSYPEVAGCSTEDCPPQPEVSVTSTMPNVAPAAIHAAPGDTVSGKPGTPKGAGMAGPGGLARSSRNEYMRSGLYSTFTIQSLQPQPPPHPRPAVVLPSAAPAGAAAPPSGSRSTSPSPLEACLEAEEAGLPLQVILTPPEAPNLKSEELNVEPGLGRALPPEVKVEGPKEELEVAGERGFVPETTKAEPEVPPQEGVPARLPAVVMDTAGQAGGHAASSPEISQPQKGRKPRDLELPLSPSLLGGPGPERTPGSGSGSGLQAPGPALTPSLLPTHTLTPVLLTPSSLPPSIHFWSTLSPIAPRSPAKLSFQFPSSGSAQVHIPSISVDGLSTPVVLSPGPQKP
# Method in brief: as §1
# [3] = target: T3, GABPA (Homo sapiens, UniProt Q06546 1-454); conditions: protein: recombinant; tags: N-terminal GST; dsDNA, one strand shown
# T3 sequence: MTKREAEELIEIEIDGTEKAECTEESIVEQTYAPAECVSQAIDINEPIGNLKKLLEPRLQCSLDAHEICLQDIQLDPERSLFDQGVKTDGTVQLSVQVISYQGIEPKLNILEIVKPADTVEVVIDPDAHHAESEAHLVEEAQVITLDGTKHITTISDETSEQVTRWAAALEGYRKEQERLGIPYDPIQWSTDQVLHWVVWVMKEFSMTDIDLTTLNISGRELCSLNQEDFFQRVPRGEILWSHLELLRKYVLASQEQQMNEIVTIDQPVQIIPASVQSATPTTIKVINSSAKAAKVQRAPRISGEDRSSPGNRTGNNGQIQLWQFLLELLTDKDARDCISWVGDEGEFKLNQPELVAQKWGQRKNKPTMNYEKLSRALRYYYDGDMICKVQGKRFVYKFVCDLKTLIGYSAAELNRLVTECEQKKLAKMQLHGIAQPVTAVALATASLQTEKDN
# Method in brief: as §1
# [4] = target: T4, ERG (Homo sapiens, UniProt P11308 1-479); conditions: protein: recombinant; tags: N-terminal GST; dsDNA, one strand shown
# T4 sequence: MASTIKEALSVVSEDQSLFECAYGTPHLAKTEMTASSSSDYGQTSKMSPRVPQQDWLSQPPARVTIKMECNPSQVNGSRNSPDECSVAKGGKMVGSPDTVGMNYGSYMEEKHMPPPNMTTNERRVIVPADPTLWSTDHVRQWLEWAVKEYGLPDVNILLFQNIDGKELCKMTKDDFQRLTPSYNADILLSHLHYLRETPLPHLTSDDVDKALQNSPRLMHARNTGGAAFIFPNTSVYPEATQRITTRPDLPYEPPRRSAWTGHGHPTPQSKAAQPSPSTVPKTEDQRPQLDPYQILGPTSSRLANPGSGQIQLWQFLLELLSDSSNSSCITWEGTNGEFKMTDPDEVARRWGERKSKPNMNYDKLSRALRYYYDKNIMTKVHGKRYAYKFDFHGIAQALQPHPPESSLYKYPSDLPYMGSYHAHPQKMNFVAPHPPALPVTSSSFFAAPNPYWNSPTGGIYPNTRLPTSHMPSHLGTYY
# Method in brief: as §1
# [5] = target: ELF1 (Homo sapiens, UniProt P32519 1-619); conditions: protein: recombinant; tags: N-terminal GST; dsDNA, one strand shown
# Sequence of ELF1 (P32519 whole entry): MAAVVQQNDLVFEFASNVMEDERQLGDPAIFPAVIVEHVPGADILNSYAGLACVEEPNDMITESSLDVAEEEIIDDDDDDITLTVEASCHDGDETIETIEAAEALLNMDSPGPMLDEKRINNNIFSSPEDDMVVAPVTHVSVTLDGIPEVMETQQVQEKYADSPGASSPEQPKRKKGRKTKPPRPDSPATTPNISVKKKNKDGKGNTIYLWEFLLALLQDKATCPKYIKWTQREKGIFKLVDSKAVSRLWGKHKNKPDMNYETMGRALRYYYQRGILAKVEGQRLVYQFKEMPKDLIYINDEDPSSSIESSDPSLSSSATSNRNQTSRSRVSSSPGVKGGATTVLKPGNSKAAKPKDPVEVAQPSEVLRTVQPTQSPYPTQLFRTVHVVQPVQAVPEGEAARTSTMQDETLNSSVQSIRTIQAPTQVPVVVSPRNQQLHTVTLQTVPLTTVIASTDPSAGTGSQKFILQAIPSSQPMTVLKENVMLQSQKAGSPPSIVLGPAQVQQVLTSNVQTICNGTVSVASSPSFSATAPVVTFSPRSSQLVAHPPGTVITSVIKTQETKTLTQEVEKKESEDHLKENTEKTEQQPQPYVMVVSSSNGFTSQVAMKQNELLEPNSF
# Method in brief: as §1
# [6] = target: T5, EHF (Homo sapiens, UniProt Q9NZC4 1-300); conditions: protein: recombinant; tags: N-terminal GST; dsDNA, one strand shown
# T5 sequence: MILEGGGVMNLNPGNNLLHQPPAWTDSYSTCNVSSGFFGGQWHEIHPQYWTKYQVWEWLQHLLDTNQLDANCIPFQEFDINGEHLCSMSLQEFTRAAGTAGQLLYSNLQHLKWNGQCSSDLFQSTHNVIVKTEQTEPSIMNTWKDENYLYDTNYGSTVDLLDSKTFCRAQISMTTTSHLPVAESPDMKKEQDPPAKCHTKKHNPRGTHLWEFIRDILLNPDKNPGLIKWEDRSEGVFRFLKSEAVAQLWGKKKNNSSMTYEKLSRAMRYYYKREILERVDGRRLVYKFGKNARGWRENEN
# Method in brief: as §1
# [7] = target: SPI1 (Homo sapiens, UniProt P17947 1-270); conditions: protein: recombinant; tags: N-terminal GST; dsDNA, one strand shown
# Method in brief: as §1
# [8] = target: SPIB (Homo sapiens, UniProt Q01892 1-262); conditions: protein: recombinant; tags: N-terminal GST; dsDNA, one strand shown
# Sequence of SPIB (Q01892 whole entry): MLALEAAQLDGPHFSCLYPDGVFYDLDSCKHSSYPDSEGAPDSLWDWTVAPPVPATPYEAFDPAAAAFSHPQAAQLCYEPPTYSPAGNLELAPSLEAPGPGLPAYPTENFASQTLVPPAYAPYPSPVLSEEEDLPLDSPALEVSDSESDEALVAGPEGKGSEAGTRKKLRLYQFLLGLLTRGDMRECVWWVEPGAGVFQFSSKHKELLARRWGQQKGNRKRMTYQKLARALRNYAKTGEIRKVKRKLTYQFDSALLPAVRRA
# Method in brief: as §1
# [9] = target: T6, ELK3 (Homo sapiens, UniProt P41970 1-407); conditions: protein: recombinant; tags: N-terminal GST; dsDNA, one strand shown
# T6 sequence: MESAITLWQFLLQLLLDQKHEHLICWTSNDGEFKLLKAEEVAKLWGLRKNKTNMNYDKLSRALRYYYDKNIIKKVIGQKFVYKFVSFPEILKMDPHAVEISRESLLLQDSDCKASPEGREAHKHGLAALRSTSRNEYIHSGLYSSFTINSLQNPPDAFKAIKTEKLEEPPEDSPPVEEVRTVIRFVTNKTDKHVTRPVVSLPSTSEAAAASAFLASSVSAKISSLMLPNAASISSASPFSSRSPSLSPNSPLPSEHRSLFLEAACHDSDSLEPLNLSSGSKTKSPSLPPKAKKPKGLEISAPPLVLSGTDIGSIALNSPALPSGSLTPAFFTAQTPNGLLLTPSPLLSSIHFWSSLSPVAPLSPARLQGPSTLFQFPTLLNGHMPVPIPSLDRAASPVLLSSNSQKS
# Method in brief: as §1
# [10] = target: T7, FEV (Homo sapiens, UniProt Q99581 1-238); conditions: protein: recombinant; tags: N-terminal GST; dsDNA, one strand shown
# T7 sequence: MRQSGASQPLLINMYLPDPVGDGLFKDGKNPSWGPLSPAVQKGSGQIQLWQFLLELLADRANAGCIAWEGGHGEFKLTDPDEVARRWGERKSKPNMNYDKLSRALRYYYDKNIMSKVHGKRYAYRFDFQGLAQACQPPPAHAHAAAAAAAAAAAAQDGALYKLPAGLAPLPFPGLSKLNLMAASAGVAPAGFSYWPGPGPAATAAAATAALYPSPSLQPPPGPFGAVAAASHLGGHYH
# Method in brief: as §1
# [11] = target: ETV5 (Homo sapiens, UniProt P41161 1-510); conditions: protein: recombinant; tags: N-terminal GST; dsDNA, one strand shown
# Sequence of ETV5 (P41161 whole entry): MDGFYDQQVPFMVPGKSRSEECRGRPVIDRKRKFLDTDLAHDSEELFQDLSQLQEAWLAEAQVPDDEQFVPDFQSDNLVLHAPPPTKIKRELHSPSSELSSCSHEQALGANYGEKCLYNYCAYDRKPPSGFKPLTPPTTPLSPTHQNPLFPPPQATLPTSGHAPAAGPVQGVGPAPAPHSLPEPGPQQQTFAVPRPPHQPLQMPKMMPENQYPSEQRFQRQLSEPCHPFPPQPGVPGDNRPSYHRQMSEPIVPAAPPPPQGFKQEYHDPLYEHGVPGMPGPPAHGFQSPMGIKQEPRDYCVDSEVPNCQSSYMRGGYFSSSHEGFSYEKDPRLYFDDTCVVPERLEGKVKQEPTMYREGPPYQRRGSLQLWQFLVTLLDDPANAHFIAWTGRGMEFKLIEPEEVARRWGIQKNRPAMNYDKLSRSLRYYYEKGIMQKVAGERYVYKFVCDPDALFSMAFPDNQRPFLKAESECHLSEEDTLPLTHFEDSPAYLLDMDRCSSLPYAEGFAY
# Method in brief: as §1
# [12] = target: HSF1 (Homo sapiens, UniProt Q00613 1-529); conditions: protein: recombinant; tags: N-terminal GST; chain copies: 3; dsDNA, one strand shown
# Sequence of HSF1 (Q00613 whole entry): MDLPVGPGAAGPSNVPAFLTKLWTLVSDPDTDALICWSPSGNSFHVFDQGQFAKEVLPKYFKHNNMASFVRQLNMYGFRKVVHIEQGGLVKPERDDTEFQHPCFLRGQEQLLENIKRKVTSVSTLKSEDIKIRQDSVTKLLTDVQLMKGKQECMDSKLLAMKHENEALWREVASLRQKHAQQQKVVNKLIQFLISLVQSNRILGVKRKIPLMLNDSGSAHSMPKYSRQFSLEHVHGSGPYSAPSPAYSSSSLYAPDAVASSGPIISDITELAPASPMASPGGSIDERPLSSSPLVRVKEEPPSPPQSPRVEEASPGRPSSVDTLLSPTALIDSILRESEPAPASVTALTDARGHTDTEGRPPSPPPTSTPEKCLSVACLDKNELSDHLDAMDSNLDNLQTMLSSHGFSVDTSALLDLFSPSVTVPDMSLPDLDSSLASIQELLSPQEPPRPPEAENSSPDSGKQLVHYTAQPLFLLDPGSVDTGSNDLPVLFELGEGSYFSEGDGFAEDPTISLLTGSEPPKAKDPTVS
# Method in brief: as §1
# [13] = target: T8, SPIC (Homo sapiens, UniProt Q8N5J4 1-248); conditions: protein: recombinant; tags: N-terminal GST; dsDNA, one strand shown
# T8 sequence: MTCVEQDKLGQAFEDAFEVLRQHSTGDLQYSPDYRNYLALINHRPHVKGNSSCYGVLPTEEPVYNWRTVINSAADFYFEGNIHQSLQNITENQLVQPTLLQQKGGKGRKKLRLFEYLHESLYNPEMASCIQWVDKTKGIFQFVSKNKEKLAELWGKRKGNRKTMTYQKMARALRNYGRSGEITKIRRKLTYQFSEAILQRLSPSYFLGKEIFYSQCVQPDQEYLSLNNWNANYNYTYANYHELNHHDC
# Method in brief: as §1
# [14] = target: ELF4 (Homo sapiens, UniProt Q99607 1-663); conditions: protein: recombinant; tags: N-terminal GST; dsDNA, one strand shown
# Sequence of ELF4 (Q99607 whole entry): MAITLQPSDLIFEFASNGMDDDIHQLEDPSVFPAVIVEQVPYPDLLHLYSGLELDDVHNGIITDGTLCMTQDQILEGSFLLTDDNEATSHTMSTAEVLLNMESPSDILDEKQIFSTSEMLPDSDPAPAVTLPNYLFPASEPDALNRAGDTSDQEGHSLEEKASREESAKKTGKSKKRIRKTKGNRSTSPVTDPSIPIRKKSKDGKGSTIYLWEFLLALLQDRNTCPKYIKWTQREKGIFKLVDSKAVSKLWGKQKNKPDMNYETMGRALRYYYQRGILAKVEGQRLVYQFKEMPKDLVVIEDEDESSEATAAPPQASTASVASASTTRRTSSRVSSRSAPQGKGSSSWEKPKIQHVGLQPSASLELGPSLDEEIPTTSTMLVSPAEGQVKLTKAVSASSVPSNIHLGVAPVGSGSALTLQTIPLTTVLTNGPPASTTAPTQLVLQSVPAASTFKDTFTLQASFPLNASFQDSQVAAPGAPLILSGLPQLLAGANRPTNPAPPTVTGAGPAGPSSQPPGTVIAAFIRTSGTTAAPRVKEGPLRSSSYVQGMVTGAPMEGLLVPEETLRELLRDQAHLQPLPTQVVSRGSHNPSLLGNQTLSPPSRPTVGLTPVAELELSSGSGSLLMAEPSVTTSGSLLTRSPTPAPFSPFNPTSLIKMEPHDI
# Method in brief: as §1
# [15] = target: T9, ELK4 (Homo sapiens, UniProt P28324-2 1-405); conditions: protein: recombinant; tags: N-terminal GST; dsDNA, one strand shown
# T9 sequence: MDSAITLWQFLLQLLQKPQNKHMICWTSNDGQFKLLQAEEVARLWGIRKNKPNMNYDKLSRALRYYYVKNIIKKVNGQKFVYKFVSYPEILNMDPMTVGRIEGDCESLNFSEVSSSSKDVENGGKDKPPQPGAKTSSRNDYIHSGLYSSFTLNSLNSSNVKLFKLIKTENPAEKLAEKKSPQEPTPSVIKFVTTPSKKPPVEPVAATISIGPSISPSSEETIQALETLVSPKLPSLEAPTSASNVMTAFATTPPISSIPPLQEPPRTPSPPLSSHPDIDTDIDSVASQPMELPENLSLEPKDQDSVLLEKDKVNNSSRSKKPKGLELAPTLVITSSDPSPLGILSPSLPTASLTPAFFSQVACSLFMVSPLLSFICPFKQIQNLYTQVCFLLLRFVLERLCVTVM
# Method in brief: as §1
# [16] = target: T10, ETV2 (Homo sapiens, UniProt O00321 1-342); conditions: protein: recombinant; tags: N-terminal GST; dsDNA, one strand shown
# T10 sequence: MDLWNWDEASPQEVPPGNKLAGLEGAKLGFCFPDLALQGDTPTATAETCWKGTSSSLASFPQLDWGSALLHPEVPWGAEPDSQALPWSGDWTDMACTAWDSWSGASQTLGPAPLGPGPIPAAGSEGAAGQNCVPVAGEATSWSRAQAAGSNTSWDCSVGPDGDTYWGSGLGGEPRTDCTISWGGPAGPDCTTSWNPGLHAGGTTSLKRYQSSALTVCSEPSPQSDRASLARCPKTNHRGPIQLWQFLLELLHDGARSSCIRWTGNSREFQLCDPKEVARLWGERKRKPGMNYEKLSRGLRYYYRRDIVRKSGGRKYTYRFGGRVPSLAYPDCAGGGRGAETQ
# Method in brief: as §1
# [17] = target: T11, ELF3 (Homo sapiens, UniProt P78545 1-371); conditions: protein: recombinant; tags: N-terminal GST; dsDNA, one strand shown
# T11 sequence: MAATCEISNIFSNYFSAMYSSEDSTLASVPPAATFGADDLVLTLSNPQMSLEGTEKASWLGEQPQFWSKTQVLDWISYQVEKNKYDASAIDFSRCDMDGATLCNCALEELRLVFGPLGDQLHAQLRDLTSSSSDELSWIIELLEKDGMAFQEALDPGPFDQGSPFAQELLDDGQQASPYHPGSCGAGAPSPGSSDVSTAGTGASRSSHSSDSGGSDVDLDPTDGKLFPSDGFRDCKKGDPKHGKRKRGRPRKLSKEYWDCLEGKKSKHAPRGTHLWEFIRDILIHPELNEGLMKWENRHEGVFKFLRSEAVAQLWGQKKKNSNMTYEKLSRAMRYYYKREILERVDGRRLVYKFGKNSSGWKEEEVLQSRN
# Method in brief: as §1
# [18] = target: CRX (Homo sapiens, UniProt O43186 1-299); conditions: protein: recombinant; tags: N-terminal GST; dsDNA, one strand shown
# Sequence of CRX (O43186 whole entry): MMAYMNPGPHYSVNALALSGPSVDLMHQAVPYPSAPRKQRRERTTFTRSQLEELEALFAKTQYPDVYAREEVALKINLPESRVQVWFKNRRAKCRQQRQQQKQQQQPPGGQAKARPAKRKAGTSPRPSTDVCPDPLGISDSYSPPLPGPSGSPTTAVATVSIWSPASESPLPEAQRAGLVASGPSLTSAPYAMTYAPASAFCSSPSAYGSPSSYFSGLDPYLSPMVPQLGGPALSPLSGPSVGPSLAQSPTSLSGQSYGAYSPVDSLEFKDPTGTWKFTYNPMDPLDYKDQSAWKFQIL
# Method in brief: as §1
# [19] = target: ETV1 (Homo sapiens, UniProt P50549 1-477); conditions: protein: recombinant; tags: N-terminal GST; dsDNA, one strand shown
# Sequence of ETV1 (P50549 whole entry): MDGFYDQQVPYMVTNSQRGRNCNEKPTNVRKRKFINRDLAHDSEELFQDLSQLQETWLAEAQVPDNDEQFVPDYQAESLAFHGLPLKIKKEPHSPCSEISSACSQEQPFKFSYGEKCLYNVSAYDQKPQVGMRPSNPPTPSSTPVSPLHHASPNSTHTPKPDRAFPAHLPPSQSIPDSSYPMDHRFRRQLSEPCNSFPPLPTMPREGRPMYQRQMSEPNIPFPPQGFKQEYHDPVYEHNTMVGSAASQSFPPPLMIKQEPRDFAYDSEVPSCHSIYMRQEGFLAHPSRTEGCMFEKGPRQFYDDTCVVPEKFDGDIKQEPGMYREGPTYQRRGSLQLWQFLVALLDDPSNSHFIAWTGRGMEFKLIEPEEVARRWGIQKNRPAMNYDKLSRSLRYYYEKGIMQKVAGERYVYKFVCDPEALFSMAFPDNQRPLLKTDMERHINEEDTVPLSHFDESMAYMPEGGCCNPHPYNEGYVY
# Method in brief: as §1
sequence,measurement,setting,value
TTTCTC,binding signal,[1],"1.64 fold enrichment (6-mer frequency, TF over GST control)"
same,binding signal,[2],"1.66 fold enrichment (6-mer frequency, TF over GST control)"
same,binding signal,[3],"1.58 fold enrichment (6-mer frequency, TF over GST control)"
same,binding signal,[4],"1.54 fold enrichment (6-mer frequency, TF over GST control)"
same,binding signal,[5],"1.62 fold enrichment (6-mer frequency, TF over GST control)"
same,binding signal,[6],"1.59 fold enrichment (6-mer frequency, TF over GST control)"
same,binding signal,[7],"1.7 fold enrichment (6-mer frequency, TF over GST control)"
same,binding signal,[8],"1.63 fold enrichment (6-mer frequency, TF over GST control)"
same,binding signal,[9],"1.46 fold enrichment (6-mer frequency, TF over GST control)"
same,binding signal,[10],"1.52 fold enrichment (6-mer frequency, TF over GST control)"
same,binding signal,[11],"1.53 fold enrichment (6-mer frequency, TF over GST control)"
same,binding signal,[12],"2.63 fold enrichment (6-mer frequency, TF over GST control)"
same,binding signal,[13],"1.55 fold enrichment (6-mer frequency, TF over GST control)"
same,binding signal,[14],"1.6 fold enrichment (6-mer frequency, TF over GST control)"
same,binding signal,[15],"1.78 fold enrichment (6-mer frequency, TF over GST control)"
same,binding signal,[16],"1.65 fold enrichment (6-mer frequency, TF over GST control)"
same,binding signal,[17],"1.86 fold enrichment (6-mer frequency, TF over GST control)"
same,binding signal,[18],"1.67 fold enrichment (6-mer frequency, TF over GST control)"
same,binding signal,[19],"1.46 fold enrichment (6-mer frequency, TF over GST control)"
